Experimental data from PubChem BioAssay AID504660 (National Center for Advancing Translational Sciences (NCATS), 2011).
Hit rate of the full screen: of about 360,000 compounds, about 3,700 (1%) were called active. For the sample, actives were picked, then their nearest neighbours and some compounds at random. Unmarked numbers belong to inactive results. No stated cut-off is given here; in the data, active means activation above about 30%; inactive means the rest.

Biological target: D(1A) dopamine receptor (Homo sapiens) (UniProt P21728)
Sequence (P21728 whole entry, looked up): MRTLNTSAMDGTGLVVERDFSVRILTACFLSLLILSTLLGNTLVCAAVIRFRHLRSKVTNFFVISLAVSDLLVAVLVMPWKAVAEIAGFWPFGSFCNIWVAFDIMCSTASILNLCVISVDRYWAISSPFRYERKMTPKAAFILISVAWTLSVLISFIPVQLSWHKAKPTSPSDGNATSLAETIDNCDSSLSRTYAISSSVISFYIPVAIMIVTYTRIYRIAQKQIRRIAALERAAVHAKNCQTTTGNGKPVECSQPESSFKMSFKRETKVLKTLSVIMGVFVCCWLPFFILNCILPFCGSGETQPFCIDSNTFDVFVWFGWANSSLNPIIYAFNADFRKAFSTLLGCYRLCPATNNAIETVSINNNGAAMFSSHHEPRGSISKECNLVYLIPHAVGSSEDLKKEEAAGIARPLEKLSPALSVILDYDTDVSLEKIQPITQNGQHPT
Test: Allosteric Agonists of the Human D1 Dopamine Receptor: qHTS; further: 0% is about no effect
Details: HEK293 T-REx D1 cells, calcium flux, agonist mode; at 2 µM; hits give high values
Excerpt: NIH Chemical Genomics Center [NCGC] NIH Molecular Libraries Probe Centers Network [MLPCN] MLPCN Grant: NS064831-01 Assay Submitter (PI): David Sibley Dopamine receptors (DARs) are involved in the etiology and/or therapy of a number of neuropsychiatric and endocrine disorders. For instance, all receptor-based antiparkinsonian drugs work via stimulating the D1 DAR subtype whereas all FDA-approved antipsychotic agents are antagonists of this receptor. […] There are three different types of allosteric modulators that we are seeking, two of which will stimulate or augment receptor signaling, allosteric agonists and potentiators, while the third, allosteric antagonists, will attenuate receptor signaling. The present primary screening assay measures compound agonism by tracking calcium flux in a […], inducible Hek293 Trex D1 cell line.
Freshly passaged cells are plated in 1536 well black, clear bottom plates at a density of 4000 cells/well in 3 ul of complete media containing 1x tetracycline inducer. After an overnight incubation at […] in 5% CO2, cells are loaded with 2 ul of the no wash Calcium Assay Kit (ABD Bioquest) and incubated at room temperature for 30 to 90 minutes. Agonist read: A 10 cycle (1 second/cycle) baseline measurement is taken and then the FDSS online 1536 pintool delivers 23 nl of compound library (as well as dopamine controls) to the plate. The plate is measured for kinetically at 1 cycle/sec for 180 seconds and is considered to be the agonist portion of the assay (eg, compounds which activate a positive calcium response during this portion are flagged as potential agonists). Following the 180 second read, 1 ul of either an EC20 (positive modulation assay) or EC80 (negative modulation assay) is delivered by an onboard pipette head. Measurements are taken kinetically for an additional 180 seconds.

Compound	activation
COc1ccc(CNCCc2c[nH]c3ccccc23)cc1OC	12.6%
CCN(CC)c1ccc([N+](=O)[O-])c2cccnc12	6.86%
CC(C)c1ccc(O)c(CN2CCN(c3ccccc3)CC2)c1	93% (active)
Cc1cc2ccccn2c1C(C[N+](=O)[O-])c1c(F)cccc1Cl (stereo not given)	0.11%
O=C(c1cc2nc(-c3ccccc3)cc(-c3ccccc3)n2n1)N1CCC2(CC1)OCCO2	1.75%
CN(C)c1nc(N(C)C)nc(N(C#N)CCCl)n1	1.85%
Cc1cccc(Cn2cccc(C(=O)Nc3ccc4c(c3)OCCO4)c2=O)c1	5.25%
CCCCC(=O)N/N=C/c1c(O)n(CC)c(=S)n(CC)c1=O	71.8% (active)
CC(Cc1ccccc1)NCCC(c1ccccc1)c1ccccc1 (stereo not given)	19.9%
Cc1ccc(NC(=O)N(Cc2ccc3c(c2)OCO3)C2CCN(Cc3ccccc3)CC2)cc1F	9.83%
COc1ccccc1N1CCN(C(CNC(=O)Oc2ccccc2)c2cccnc2)CC1 (stereo not given)	0.177%
CCCCCCCCCCCCn1ccc(=N)cc1	52.6% (active)
CCN1C(=O)C(=Cc2c(C)n(CC(=O)NCC3CCCO3)c3ccccc23)C(=O)N(CC)C1=S (stereo not given)	8.52%
NCC(O)c1ccc(O)cc1 (stereo not given)	0.942%
Cc1ccc(-n2c(/C=C/c3cccc(C(F)(F)F)c3)nc3ccccc3c2=O)cc1	-0.792%
NC(=O)Nc1cccc(C(F)(F)F)c1	1.22%
COc1ccc(CNCCc2ccc3c(c2)OCO3)c(OC)c1OC	11.4%
COc1ccc(C(=O)C2CN(C)CC2C(=O)c2ccc(OC)cc2)cc1 (stereo not given)	4.65%
CCN1CCN(Cc2cc(OC)c3c(c2)OCO3)CC1	3.83%
COc1ccc(-c2nn(CCC#N)cc2C(=O)O)cc1	2.02%
CC(=O)c1c(O)n(C2CCCCCC2)c(=O)[nH]c1=O	2.24%
Oc1cc2c(cc1CN1CCN(c3ccccc3)CC1)OCO2	2.23%
COc1ccc(Br)cc1CNCCc1cccc(Cl)c1	34.4% (active)
COC(=O)C(c1ccccc1)N1CCCCCC1 (stereo not given)	40% (active)
COc1ccc(CN2CCN(c3ccccc3F)CC2)c(OC)c1	4.33%
COc1ccc(N=Cc2c(O)n(C)c(=O)[nH]c2=O)cc1	2.19%
O=C1C2(Cl)C3(Cl)C4(Cl)C(Cl)(Cl)C5(Cl)C3(Cl)C1(Cl)C5(Cl)C24Cl (stereo not given)	99.6% (active)
CCCCC(=O)N/N=C/c1c(O)n(CCC2=CCCCC2)c(=O)[nH]c1=O	2.44%
COC(=O)N1C(c2ccccc2)C1c1ccccc1 (stereo not given)	6.43%
CCCCC(=O)N/N=C/c1c(O)n(-c2ccccc2)c(=O)[nH]c1=O	-0.172%
